Reference: PubChem BioAssay (NCI)
“And” between values parts separate entries of the source, which are not always exact repeats. Identical values can stand only once. This is part of a sample that, as a whole, favours compounds with a hit. Of some 83,000 tested, about 20% had one in any assay.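 48-hour exposure, single concentration, 96-well plates; percent growth endpoint where 0 means no net growth. Active: below 10.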 Unmarked numbers belong to inactive results. The source made the active and inactive calls.

How the values were obtained:
Assay in all cases: NCI-60 one-dose screen, 48 h (100 = growth as untreated, 0 = no growth, -100 = all killed)
Conditions in all cases: 10 µM unless noted
[1] = test system: NCI-H23 lung
[2] = test system: NCI-H226 lung
[3] = test system: HOP-62 NSCLC
[4] = test system: NCI-H460 lung
[5] = test system: HOP-92 NSCLC
[6] = test system: NCI-H522 lung
[7] = test system: A549/ATCC NSCLC
[8] = test system: 786-0 renal
[9] = test system: COLO 205 colon
[10] = test system: DU-145 prostate
[11] = test system: K-562 leukemia
[12] = test system: MALME-3M melanoma
[13] = test system: MDA-MB-231 breast
[14] = test system: RXF 393 renal
[15] = test system: SF-268 CNS
[16] = test system: SF-295 CNS
[17] = test system: SF-539 CNS
[18] = test system: UACC-257 melanoma
[19] = test system: M14 melanoma
[20] = test system: NCI-H322M lung

SMILES	growth [1]	growth [2]	growth [3]	growth [4]	growth [5]	growth [6]	growth [7]	growth [8]	growth [9]	growth [10]	growth [11]	growth [12]	growth [13]	growth [14]	growth [15]	growth [16]	growth [17]	growth [18]	growth [19]	growth [20]
O=C(NCc1cccnc1)/C(=C\c1ccc(Br)cc1)S(=O)(=O)c1ccccc1	-43.7% (active)	7.52% (active)	-34.1% (active)	-30.5% (active)	-2.35% (active)	-71.2% (active)	-3.53% (active)	-67.7% (active)	-84.2% (active)	-86.8% (active)	29.7%	-20.5% (active)	-65.7% (active)	-88% (active)	-30.9% (active)	13.9%	-59% (active)	-20.5% (active)	-41.1% (active)	–
CC[C@H](C)[C@H](NC(=O)[C@H](CCCCN)NC(=O)[C@H](CCCCN)NC(=O)[C@@H](NC(=O)[C@@H](NC(=O)[C@@H](N)Cc1cnc[nH]1)[C@@H](C)CC)[C@@H](C)CC)C(=O)N[C@@H](CCCNC(=N)N)C(=O)N[C@H](C(=O)N[C@@H](Cc1c[nH]c2ccccc12)C(=O)N[C@@H](Cc1ccc(O)cc1)C(=O)N[C@@H](CCCNC(=N)N)C(=O)N[C@@H](CCCCN)C(=O)N[C@@H](C)C(=O)N[C@@H](Cc1c[nH]c2ccccc12)C(=O)N[C@@H](Cc1cnc[nH]1)C(=O)N[C@H](C(=O)N[C@@H](CC(C)C)C(=O)NCC(=O)N[C@@H](CCCCN)C(=O)N[C@H](C(N)=O)C(C)C)C(C)C)[C@@H](C)O	17.2%	29.8%	35.9%	7.38% (active)	56.7%	45.9%	39.2%	-28.3% (active)	-54.8% (active)	30.7%	67.9%	4.7% (active)	10.9%	23.4%	-12.7% (active)	24.5%	-12.2% (active)	67.8%	-12% (active)	–
O=C1N=c2ccccc2=C1c1sc(=S)n(C2CC(=O)N(c3ccc(Cl)cc3)C2=O)c1O (centres undefined)	99.2%	92%	93.2%	102%	98.6%	97.1%	107%	102%	118%	106%	94.4%	102%	101%	116%	102%	104%	101%	105%	98.7%	–
CC1(C)C(N)=Nc2cc(OCCCCN3Cc4ccccc4C3)c(OCC3CC3)cc21	80.3%	79.6%	85.6%	75.2%	103%	64.2%	79.5%	64.8%	-62.7% (active)	88.8%	97.3%	2.01% (active)	59.2%	65.8%	74.7%	84.8%	80.8%	1.07% (active)	-53.1% (active)	–
O=C1C=CC(=O)N1c1ccc2ccccc2c1	93.4% and 103%	97.6% and 111%	101%	110% and 111%	81.8% and 84.1%	-58.9% (active) and -24.2% (active)	99%	103% and 104%	-58.5% (active) and -42.5% (active)	94.4% and 99.5%	47% and 35.5%	69.4% and 30.9%	111% and 96.5%	83.3% and 102%	100% and 105%	112% and 99%	108% and 93.6%	92.5% and 91.1%	91.1% and 103%	–
Cc1oc2c(Cc3ccc(NC(=O)c4ccc(Cl)cc4)cc3)ncnc2c1C(=O)NO	97.2%	86.4%	101%	97.3%	125%	70.7%	88.5%	95%	107%	105%	78.3%	93.9%	108%	97.6%	97.6%	95.3%	104%	84%	99.6%	–
Clc1ccc2c(c1)N(c1ncnc3ccc(-c4cnc5[nH]ccc5c4)cc13)CC2	40.6%	40.9%	13.8%	16.5%	14.8%	30.6%	21.4%	24.5%	45.1%	27.6%	5.53% (active)	7.46% (active)	35.6%	4.78% (active)	39.8%	19.7%	27.5%	34.4%	8.89% (active)	–
Cc1ccc(-c2nc3nc(-c4ccc(F)cc4)nc(N4CCCNCC4)c3o2)cc1	-79.2% (active)	112%	-62.2% (active)	-83.2% (active)	-57.6% (active)	-65.2% (active)	-82.4% (active)	-86.4% (active)	-77.6% (active)	-94.8% (active)	-28.4% (active)	-72.7% (active)	-85.1% (active)	-79.8% (active)	-65.7% (active)	-86.3% (active)	-97.9% (active)	-72.2% (active)	-86.6% (active)	–
C=C1C(=O)O[C@H]2[C@H]1CC/C(COC(=O)NCc1ccc(Cn3c(=O)sn(CCCI)c3=O)cc1)=C\CC[C@@]1(C)O[C@@H]21	72.1%	77.9%	96%	102%	-29.3% (active)	-68.2% (active)	95.5%	6.22% (active)	-45.8% (active)	13%	4.22% (active)	-75.5% (active)	10.9%	-5.91% (active)	75%	99.3%	40%	28.8%	-42% (active)	–
C[C@]12CCc3c(ccc4cc(O)ccc34)[C@@H]1C[C@H](O)[C@@H]2O	94.2%	94.7%	91.7%	97.8%	85.6%	98.1%	106%	111%	109%	108%	105%	113%	79.9%	102%	103%	95.3%	102%	102%	103%	–
Cn1cc(-c2nonc2-c2cn(C)c3ccc(Br)cc23)c2ccccc21	56.4%	71.3%	25.8%	12.9%	44.4%	8.18% (active)	40.1%	33.3%	29.6%	53%	13.3%	30.2%	45.5%	42.4%	37.3%	16.4%	-0.366% (active)	49.5%	17.7%	–
O=Nc1ccc(NO)c2ccccc12	90.6% and 68.3%	–	103% and 90.5%	94.6% and 105%	95.1% and 92.9%	93.3% and 69.5%	106% and 27.5%	104% and 96.9%	101% and 85.1%	107% and 98%	111% and 56.5%	118% and 69.6%	89% and 73.5%	114% and 97.2%	102% and 83.9%	99.3% and 121%	96.8% and 109%	104% and 52.4%	99.2% and 93.7%	97.8% and 96.2%
COc1ccc(Nc2ncnc3ccc(-c4cncc(NS(C)(=O)=O)c4)cc23)cc1Cl	35.4%	56%	39.2%	75.9%	-7.88% (active)	9.61% (active)	64.5%	58.3%	30.2%	46.9%	28.1%	36.2%	21.6%	26.8%	24.9%	55.8%	18.9%	37%	51.5%	–
O=C(CCl)N(O)c1ccc(/C=C/c2ccccc2)cc1	70.7% and 74.2%	56.9%	96.5%	85.4% and 73%	81.8%	61.5% and 30.4%	90.3% and 65%	84% and 78.3%	92.9% and 83.1%	90.3% and 86.6%	64% and 46.1%	95.3% and 84.2%	82.1% and 66.5%	99.9% and 71.3%	84.7% and 72.8%	95.5% and 80.9%	94.3% and 93.4%	103%	75% and 71.8%	–
O=C1OCC2=C1C(c1cccc(C(F)(F)F)c1)c1cc3c(cc1N2CCO)OCCO3 (centres undefined)	28.5%	52.3%	23.5%	7.21% (active)	63.3%	7.2% (active)	16.3%	25.5%	-17.7% (active)	16%	9.6% (active)	49.5%	37.6%	10.9%	38.8%	0.743% (active)	-8.3% (active)	65.3%	-6.89% (active)	–
Cc1ccc(Cc2cnc(NC(=O)c3cc(C)oc3C)s2)cc1	76.1%	90.4%	86%	31.3%	79.1%	57.3%	55%	76.8%	115%	75.6%	29.5%	85.2%	79.6%	58.7%	67.8%	66.6%	76.8%	94.2%	70.8%	–
N#CC1C(=O)c2ccccc2C1c1ccccc1 (centres undefined)	97.4% and 102%	–	98.8% and 107%	114% and 105%	75.2% and 84.7%	96.4% and 99%	102%	93.1% and 89.8%	115%	109% and 104%	120% and 101%	96% and 106%	104% and 120%	94.7% and 124%	104% and 101%	96% and 109%	110% and 107%	113% and 99.1%	104% and 105%	105% and 96.7%
Cn1cc(C2=C(c3cccc4ccccc34)C(=O)NC2=O)c2cc(Br)ccc21	93.5%	103%	111%	104%	171%	99.8%	91.3%	84.7%	92%	110%	87.2%	143%	113%	102%	102%	102%	121%	138%	114%	–
Cc1ccc2nc3ccccc3c(NCc3ccc(Cl)cc3)c2c1	46%	72.3%	65.3%	29.5%	-4.63% (active)	54.2%	40.8%	34.7%	-53.3% (active)	51.4%	2.63% (active)	-14% (active)	37.7%	29%	79.1%	43.7%	40.2%	-2.88% (active)	-17.1% (active)	–
COc1ccc(Cn2cc(C(=O)Nc3cccnc3Nc3ccccc3)nn2)cc1	98.7%	95.6%	103%	114%	105%	91.8%	99.3%	94.2%	113%	103%	108%	120%	86.4%	103%	96%	102%	95.6%	110%	106%	–
COc1cc(NC2CCCCC2O)c2nc(-c3ccc(Cl)cc3)ccc2c1 (centres undefined)	84.2% and 98.5%	90%	109% and 108%	41.2% and 57.9%	–	65.7% and 89.5%	69% and 73.5%	42.4% and 77.6%	93.2% and 110%	95.3% and 95%	44.8%	72.5% and 124%	44.6% and 78.1%	39.3% and 67.9%	77.5% and 84%	51.5% and 54.3%	105% and 93.9%	101% and 105%	45.8% and 79.9%	–
Nc1ccccc1SC(CC(=O)c1ccccc1)c1ccc([N+](=O)[O-])cc1 (centres undefined)	93.2% and 84.7%	–	106% and 102%	103% and 105%	71.4%	96.9% and 76.4%	93.9% and 82%	106% and 93.3%	91.6% and 102%	110% and 88%	68.8% and 13.2%	112% and 74.5%	84.1% and 85.2%	102% and 91.2%	98.7% and 82.1%	90.2% and 85.2%	107% and 105%	107% and 86.7%	108% and 85.8%	107% and 83.8%
CCOc1ccccc1NC(=O)c1cc2ccccc2cc1O	16.4%	71.8%	98.4%	26.9%	5.82% (active)	12.9%	36.8%	70.7%	111%	78.5%	22.8%	49.8%	54.9%	63.2%	80.6%	106%	84.6%	54.2%	64.6%	–
O=C(NCc1ccc(Cn2c(=O)sn(-c3ccc(Cl)cc3)c2=O)cc1)OCc1ccc2c(Cl)cc(Cl)c(O)c2n1	44.1%	56.9%	38.3%	21.7%	64.7%	68.8%	30.5%	55.8%	109%	44.8%	29.8%	78.3%	72%	25.8%	54.6%	18.2%	42.5%	78.1%	50.5%	–
[Cu+].[NH-][C@H]1C[N-]C(=O)[C@H]([C@H]2CCN=C(N)N2)[N-]C(=O)/C(=C\NC(N)=O)[N-]C(=O)[C@H](CNC(=O)C[C@@H](N)CCCN)[N-]C(=O)[C@H](CO)[N-]C1=O	105%	105%	94.8%	98.4%	-8.71% (active)	85.6%	99.3%	102%	111%	112%	101%	101%	101%	105%	107%	99.6%	106%	99.8%	104%	–
